Test results reported in article doi:10.1101/2025.02.07.636106.

biological target: EEA1 (UniProt Q15075); test: cross-linking mass spectrometry; conditions: DMTMM
Sequence (Q15075 whole entry): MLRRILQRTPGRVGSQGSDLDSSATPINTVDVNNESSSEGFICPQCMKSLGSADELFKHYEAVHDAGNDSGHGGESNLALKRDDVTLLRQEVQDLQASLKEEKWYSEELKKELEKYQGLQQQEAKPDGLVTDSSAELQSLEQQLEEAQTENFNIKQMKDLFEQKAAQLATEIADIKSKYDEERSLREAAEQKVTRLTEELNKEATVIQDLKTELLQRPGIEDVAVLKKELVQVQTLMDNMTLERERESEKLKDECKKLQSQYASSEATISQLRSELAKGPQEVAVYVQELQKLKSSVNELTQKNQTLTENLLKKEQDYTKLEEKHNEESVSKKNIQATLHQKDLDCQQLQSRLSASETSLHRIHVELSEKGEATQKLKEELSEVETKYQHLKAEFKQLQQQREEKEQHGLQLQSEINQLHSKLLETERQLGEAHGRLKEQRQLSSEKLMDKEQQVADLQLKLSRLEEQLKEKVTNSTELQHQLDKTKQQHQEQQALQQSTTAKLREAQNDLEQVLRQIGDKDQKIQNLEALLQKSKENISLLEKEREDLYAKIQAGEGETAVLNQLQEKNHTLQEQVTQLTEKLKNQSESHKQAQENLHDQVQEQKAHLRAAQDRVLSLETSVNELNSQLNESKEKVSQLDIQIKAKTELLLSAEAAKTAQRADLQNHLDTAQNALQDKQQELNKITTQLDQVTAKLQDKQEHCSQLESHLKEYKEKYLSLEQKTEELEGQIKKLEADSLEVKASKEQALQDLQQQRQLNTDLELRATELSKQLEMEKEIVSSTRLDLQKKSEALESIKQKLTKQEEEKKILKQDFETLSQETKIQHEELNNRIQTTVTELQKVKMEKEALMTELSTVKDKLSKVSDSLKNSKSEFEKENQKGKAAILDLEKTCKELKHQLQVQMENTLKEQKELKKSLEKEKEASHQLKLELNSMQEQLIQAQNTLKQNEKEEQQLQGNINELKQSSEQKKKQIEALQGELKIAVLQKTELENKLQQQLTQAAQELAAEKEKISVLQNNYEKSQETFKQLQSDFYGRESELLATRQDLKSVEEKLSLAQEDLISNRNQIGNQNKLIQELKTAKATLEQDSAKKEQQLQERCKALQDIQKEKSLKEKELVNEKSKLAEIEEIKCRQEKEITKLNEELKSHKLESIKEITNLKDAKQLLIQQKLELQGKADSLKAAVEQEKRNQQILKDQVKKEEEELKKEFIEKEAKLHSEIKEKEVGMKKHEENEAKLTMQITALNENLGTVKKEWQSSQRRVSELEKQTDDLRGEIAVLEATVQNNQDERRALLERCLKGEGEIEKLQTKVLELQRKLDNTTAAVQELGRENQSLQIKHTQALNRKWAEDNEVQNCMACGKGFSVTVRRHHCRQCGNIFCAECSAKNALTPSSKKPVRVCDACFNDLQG

Chain of ACADL, P28330 (P28330 whole entry): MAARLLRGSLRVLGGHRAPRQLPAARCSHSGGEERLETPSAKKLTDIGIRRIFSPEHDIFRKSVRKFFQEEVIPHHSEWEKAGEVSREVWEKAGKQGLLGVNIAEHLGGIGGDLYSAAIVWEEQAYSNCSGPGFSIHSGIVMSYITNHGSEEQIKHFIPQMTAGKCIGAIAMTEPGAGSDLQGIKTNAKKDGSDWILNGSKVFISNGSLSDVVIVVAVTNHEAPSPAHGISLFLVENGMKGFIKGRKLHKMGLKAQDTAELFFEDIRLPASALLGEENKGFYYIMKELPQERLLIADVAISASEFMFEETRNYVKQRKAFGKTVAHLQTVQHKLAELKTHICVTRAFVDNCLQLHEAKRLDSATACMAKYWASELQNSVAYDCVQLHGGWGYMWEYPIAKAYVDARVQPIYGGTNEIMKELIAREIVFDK
Chain of ZNF638, Q14966 (Q14966 whole entry): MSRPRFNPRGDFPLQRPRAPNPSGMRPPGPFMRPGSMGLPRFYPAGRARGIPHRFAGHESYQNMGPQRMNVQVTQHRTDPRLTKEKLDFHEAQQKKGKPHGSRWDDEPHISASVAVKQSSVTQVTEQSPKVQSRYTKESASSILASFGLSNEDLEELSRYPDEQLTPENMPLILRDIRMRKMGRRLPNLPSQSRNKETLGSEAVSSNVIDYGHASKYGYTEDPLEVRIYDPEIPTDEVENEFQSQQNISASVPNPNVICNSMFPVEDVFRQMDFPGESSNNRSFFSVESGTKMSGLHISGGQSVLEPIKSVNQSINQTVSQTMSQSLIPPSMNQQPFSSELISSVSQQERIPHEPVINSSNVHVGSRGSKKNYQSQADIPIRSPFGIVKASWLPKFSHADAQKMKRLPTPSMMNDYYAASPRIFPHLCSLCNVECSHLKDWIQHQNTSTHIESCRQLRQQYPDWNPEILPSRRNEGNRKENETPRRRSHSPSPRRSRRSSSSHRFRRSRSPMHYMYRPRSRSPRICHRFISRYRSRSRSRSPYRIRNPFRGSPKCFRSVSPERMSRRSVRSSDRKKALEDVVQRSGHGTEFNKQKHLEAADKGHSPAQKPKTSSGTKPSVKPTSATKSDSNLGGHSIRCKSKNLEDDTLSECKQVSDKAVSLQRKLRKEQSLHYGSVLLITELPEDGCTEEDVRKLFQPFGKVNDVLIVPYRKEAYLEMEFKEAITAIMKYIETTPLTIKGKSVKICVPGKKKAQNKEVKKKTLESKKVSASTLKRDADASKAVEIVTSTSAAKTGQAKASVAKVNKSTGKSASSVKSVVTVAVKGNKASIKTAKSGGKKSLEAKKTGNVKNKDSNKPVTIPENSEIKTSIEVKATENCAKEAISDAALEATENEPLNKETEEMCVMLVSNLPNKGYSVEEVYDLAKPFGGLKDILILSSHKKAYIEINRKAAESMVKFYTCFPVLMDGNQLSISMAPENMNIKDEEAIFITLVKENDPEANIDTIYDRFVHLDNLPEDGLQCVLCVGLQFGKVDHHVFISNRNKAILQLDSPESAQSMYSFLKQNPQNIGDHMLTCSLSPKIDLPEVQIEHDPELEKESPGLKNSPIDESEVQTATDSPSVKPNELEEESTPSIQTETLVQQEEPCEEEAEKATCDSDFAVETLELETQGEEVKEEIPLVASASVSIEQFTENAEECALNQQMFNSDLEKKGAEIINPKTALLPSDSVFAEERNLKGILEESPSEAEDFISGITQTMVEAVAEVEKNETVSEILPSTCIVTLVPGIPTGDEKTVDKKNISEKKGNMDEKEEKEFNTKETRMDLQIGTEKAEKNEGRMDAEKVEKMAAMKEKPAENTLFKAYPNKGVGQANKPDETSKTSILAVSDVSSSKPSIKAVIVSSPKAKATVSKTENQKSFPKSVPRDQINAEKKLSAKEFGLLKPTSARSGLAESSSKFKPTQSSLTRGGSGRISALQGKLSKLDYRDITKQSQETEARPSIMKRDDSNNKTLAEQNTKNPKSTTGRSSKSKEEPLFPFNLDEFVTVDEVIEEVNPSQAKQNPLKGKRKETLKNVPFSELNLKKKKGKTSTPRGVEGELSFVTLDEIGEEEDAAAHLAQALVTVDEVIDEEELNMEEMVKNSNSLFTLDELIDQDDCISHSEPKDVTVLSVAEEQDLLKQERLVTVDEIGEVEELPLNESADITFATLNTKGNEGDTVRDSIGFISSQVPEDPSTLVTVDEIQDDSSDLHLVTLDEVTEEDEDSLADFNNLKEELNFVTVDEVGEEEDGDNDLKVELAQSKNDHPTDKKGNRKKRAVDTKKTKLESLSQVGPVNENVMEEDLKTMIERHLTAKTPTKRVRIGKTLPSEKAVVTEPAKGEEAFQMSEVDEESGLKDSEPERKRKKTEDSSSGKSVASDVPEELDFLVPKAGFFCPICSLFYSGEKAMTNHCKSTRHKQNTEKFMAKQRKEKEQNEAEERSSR
Chain of TPM4, P67936 (P67936 whole entry): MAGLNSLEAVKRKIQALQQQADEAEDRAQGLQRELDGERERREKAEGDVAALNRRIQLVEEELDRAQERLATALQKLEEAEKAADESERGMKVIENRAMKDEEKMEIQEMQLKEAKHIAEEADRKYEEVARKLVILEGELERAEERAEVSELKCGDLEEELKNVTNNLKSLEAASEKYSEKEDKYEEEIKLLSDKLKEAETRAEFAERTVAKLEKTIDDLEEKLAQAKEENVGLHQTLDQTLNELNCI
Chain of RAB9A, P51151 (P51151 whole entry): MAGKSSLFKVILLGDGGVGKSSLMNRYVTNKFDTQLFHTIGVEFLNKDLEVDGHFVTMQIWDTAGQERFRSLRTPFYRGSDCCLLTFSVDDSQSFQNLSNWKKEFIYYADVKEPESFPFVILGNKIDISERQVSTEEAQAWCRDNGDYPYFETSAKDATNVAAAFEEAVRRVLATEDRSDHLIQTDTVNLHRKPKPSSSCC

| Substance | cross-linked residues |
| --- | --- |
| NEB, P20929 | K8264 - E1248 |
| ACADL, P28330 | K92 - D1321 |
| DMD, P11532 | E2453 - K227 |
| ZNF638, Q14966 | K951 - E91 |

same assay, conditions: DSSO

| Substance | cross-linked residues |
| --- | --- |
| DST, Q03001 | K3770 - K995 |
| RAB9A, P51151 | K4 - K1340 |
| ROCK2, O75116 | K780 - K303 |
| TPM4, P67936 | K215 - K370 |
